Assay [1] in a line: Primary qHTS for inhibitors of nuclear receptor binding SET domain protein 2 (NSD2) in an isogenic RCH-ACV NSD2 p.E1099K mutant (9B) (AID 1645876). Further: nearly all actives have a fitted effect of over 70% in size. Further: potency means the concentration at half of the fitted maximal effect. On the technique in general: qHTS replaces the single test concentration by a dilution series.
Assay [2] in a line: Primary qHTS for inhibitors of nuclear receptor binding SET domain protein 2 (NSD2) in an RCH-ACV wild type WT cells (2C) (AID 1645877). Further: nearly all actives have a fitted effect of over 70% in size. Further: potency means the concentration at half of the fitted maximal effect.
In assay [3] the target is Catechol O-methyltransferase (Homo sapiens) (UniProt P21964). Kind of assay: Confirmatory Screen for Target Class Profiling of Small Molecule Inhibitors of Methyltransferases (AID 1745852). The settings on record: MTase-Glo luminescence, SAH detection, recombinant enzyme; measured here: COMT max response; stronger effect = lower value.

SMILES strings stand for the structures. Several values for one entry are separate records, joined by “and”; a condition that tells them apart may be missing. Equal values may be shown once. Results filed as inconclusive are left out. Activity calls are given as the source filed them. The call rests on the fitted dose curve; in most records, active means well fitted curve in the direction sought with a large enough effect; inconclusive means small, poorly fitted or top-dose-only effect, or another doubt; inactive means no such curve, though single readings can be large; an effect the other way counts as inactive or inconclusive.

Sequence of Catechol O-methyltransferase (Homo sapiens) (P21964 whole entry, looked up): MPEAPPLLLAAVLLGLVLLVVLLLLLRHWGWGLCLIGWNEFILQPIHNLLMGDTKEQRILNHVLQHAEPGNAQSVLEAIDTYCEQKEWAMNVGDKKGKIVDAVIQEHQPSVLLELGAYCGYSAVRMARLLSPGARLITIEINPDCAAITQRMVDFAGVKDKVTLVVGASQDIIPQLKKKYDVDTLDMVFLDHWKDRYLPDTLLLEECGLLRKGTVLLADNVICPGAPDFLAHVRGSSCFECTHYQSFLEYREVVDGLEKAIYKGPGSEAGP

With `CC1(C)CC[C@]2(C(=O)O[C@@H]3O[C@H](CO)[C@@H](O)[C@H](O)[C@H]3O)CC[C@]3(C)C(=CCC4[C@@]5(C)C[C@@H](O)[C@H](O)[C@@](C)(CO)C5CC[C@]43C)C2[C@@H]1O` (stereo partly specified), the Potency result in assay [1] and in assay [2] was “inactive” throughout. Besides, the activity in assay [3] is -79.9%.
Regarding `COC(=O)C1=CO[C@@H](O[C@@H]2O[C@H](CO)[C@@H](O)[C@H](O)[C@H]2O)[C@H]2[C@@H]1CC(OC)O[C@@H]2C` (stereo partly specified), the Potency result in assay [1] and in assay [2] was “inactive” throughout. Further, in assay [3], the activity was -63.3%.
For `CC1CCC2(CO)C(C(=O)O)=CCCC2C1(C)CCc1ccoc1` (stereo unspecified), the Potency entry in assay [1] and in assay [2] was “inactive” throughout. The activity in assay [3] was -92.5%.
Take `Cc1cc(=O)oc2c(C=O)c(O)ccc12`: the Potency in assay [1] was 18.3 µM (active); in assay [2] it was 16.3 µM (active). In assay [3], the activity was -6.39%.
With `CC(C)c1c2cc(-c3ccnc(NC4CCC(NC5CCOCC5)CC4)n3)ccc2nn1C` (stereo unspecified), the Potency in assay [1] was 163 nM (active) and 148 nM (active); in assay [2] it was 129 nM (active) and 93.4 nM (active). For the same compound, in assay [3], the activity is -27.8%.
As for `CC1(C)CC[C@]2(C(=O)O[C@@H]3O[C@H](CO)[C@@H](O)[C@H](O)[C@H]3O)CC[C@]3(C)C(=CCC4[C@@]5(C)C[C@@H](O)[C@H](O)C(C)(C)C5CC[C@]43C)C2[C@@H]1O` (stereo partly specified), the Potency result in assay [1] and in assay [2] was “inactive” in each case. Further, the activity in assay [3] was -85.2%.
Turning to `COc1ccc(CCO[C@@H]2O[C@H](CO[C@@H]3OC[C@H](O)[C@H](O)[C@H]3O)[C@@H](O)[C@H](O)[C@H]2O)cc1`, the Potency result in assay [1] and in assay [2] was “inactive” in each case. The activity in assay [3] is -55.1%.
On to `C=C1C(=O)OC2/C=C(\CO)CC/C=C(\C=O)CC(OC(=O)CC(C)C)C12` (stereo unspecified), for which the results for the Potency in assay [1] and in assay [2] were 4.01 µM (active) and 2.26 µM (active), respectively. In addition, the activity in assay [3] is -71%.
Turning to `COc1c2c(c(C)c3c1C(=O)OC3)OC1(C)CC(O)C34OC(OC)(OC3(C)C)C(O)CC4(C)C1C2` (stereo unspecified), the Potency entry in assay [1] and in assay [2] was “inactive” each time.
Turning to `Cc1cc(N(C)C)ccc1-c1nc2ccc(-c3nc4ccc(N5CCN(C)CC5)cc4[nH]3)cc2[nH]1`, the Potency was 0.578 µM (active) in assay [1] and 0.258 µM (active) in assay [2]. In assay [3], the activity is -4.96%.
On to `CN(C)C/C=C/C(=O)Nc1cccc(C(=O)Nc2cccc(Nc3ncc(Cl)c(-c4c[nH]c5ccccc45)n3)c2)c1`, for which the Potency is 64.9 nM (active) and 148 nM (active) in assay [1]; 72.8 nM (active) and 132 nM (active) in assay [2]. In addition, the activity in assay [3] is -3.58%.
`CC(O)(CC(=O)O)CC(=O)OCc1ccc(O[C@@H]2O[C@H](CO)[C@@H](O)[C@H](O)[C@H]2O)cc1` (stereo partly specified): the Potency entry in assay [1] and in assay [2] was “inactive” throughout. In addition, the activity in assay [3] was -58.1%.
As to `CC(=O)OC/C=C(\C)C(CC1C(C)=C(OC(C)=O)C(=O)C2C(C)(C)C(O)CCC12C)OC(C)=O` (stereo unspecified), the Potency entry in assay [1] and in assay [2] was “inactive” throughout. For the same compound, in assay [3], the activity is -67.8%.
For the compound `COC(=O)C1=CO[C@@H](O[C@@H]2O[C@H](CO[C@@H]3O[C@H](COC(=O)/C=C/c4cc(OC)c(O)c(OC)c4)[C@@H](O)[C@H](O)[C@H]3O)[C@@H](O)[C@H](O)[C@H]2O)[C@@H]2C(CO)=CC[C@H]12`, the Potency entry in assay [1] and in assay [2] was “inactive” throughout. Further, the activity in assay [3] is -63.8%.
Turning to `CC1(C)[C@@H](O)CC[C@]2(C)[C@H]3CC=C4[C@@H]5C[C@](C)(C(=O)O)CC[C@]5(C)CC[C@@]4(C)[C@]3(C)CC[C@@H]12`, the Potency entry in assay [1] and in assay [2] was “inactive” each time. The activity in assay [3] was -16.8%.
`C[C@]12C[C@@H](O)[C@@H]3C[C@@]1(O[C@@H]1O[C@H](CO)[C@@H](O)[C@H](O)[C@H]1O)[C@]3(COC(=O)c1ccccc1)C(=O)O2`: the Potency entry in assay [1] and in assay [2] was “inactive” throughout. Also, in assay [3], the activity was -66.1%.
Regarding `CC1=CC(=O)C2(OC3OC(C)C(O)C(OC(=O)/C=C/c4ccccc4)C3O)C=COC(OC3OC(CO)C(O)C(O)C3O)C12` (stereo unspecified), the Potency entry in assay [1] and in assay [2] was “inactive” each time. Besides, the activity in assay [3] is -48.2%.
For the compound `CC1=CC(=O)CC(C)(C)C1CCC(C)O[C@@H]1O[C@H](CO[C@@H]2OC[C@@H](O)[C@H](O)[C@H]2O)[C@@H](O)[C@H](O)[C@H]1O` (stereo partly specified), the Potency result in assay [1] and in assay [2] was “inactive” throughout. Moreover, in assay [3], the activity was -54.5%.
For `C=C(C)C1Cc2cc(C(=O)OC3OC(CO)C(O)C(O)C3O)ccc2O1` (stereo unspecified), the Potency entry in assay [1] and in assay [2] was “inactive” each time. Further, the activity in assay [3] was -58%.

The values are drawn from PubChem BioAssay (NCATS).
